Results published in article PMC4336329 (PLoS ONE, 2015).
About 14,000 (4.5%) of roughly 310,000 compounds showed an effect of 50% or more. Effects have a minus sign here. The sample as a whole holds a higher share of strong results than the screen did.

target: human ether-à-go-go-related gene (hERG) potassium channel (human, UniProt Q12809); assay: primary screen, population patch clamp on CHO cells stably expressing hERG; higher = less effect of the substance
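Also: peak tail current of the secondary pulse compared with the same well before compound.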

Chain of human ether-à-go-go-related gene (hERG) potassium channel (Q12809 whole entry, looked up): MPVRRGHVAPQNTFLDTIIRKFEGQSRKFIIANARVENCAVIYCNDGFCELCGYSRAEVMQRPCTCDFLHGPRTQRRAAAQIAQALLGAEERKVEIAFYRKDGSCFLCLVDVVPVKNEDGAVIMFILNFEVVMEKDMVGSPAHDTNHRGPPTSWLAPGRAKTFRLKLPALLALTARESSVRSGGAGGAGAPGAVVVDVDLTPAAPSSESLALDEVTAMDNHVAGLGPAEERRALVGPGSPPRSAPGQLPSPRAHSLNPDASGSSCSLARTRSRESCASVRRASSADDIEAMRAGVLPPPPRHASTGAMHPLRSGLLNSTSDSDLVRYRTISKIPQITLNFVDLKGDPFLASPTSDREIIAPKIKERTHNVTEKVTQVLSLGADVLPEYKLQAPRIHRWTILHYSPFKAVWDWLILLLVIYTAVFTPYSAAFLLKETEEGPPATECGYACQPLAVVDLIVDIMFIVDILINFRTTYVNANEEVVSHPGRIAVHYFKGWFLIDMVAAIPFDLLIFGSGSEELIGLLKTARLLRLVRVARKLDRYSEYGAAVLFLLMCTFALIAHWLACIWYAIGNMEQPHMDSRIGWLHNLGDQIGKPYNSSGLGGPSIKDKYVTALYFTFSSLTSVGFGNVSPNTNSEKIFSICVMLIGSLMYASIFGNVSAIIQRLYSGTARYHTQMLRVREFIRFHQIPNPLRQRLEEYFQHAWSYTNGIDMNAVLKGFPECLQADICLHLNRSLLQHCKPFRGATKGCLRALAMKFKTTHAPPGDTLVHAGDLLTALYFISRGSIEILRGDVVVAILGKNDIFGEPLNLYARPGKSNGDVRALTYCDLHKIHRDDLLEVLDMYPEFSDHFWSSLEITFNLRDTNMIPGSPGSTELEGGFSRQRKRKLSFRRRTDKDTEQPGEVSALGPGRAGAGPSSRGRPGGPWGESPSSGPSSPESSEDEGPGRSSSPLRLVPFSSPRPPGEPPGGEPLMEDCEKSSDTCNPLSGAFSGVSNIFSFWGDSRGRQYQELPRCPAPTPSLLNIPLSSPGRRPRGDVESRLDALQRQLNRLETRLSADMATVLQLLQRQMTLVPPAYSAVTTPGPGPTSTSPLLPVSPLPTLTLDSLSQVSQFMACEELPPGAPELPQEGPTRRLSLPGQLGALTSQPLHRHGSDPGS

Going from Cl.OCCN(CCO)CC(O)CN1c2ccccc2Sc2ccccc21 (centres unmarked) to COc1ccccc1NC(=O)CN1CC(=O)Nc2ccccc21, the “hERG current change (%, negative = inhibition) at 10uM” value rises from -12.9% to 20.5%.

Going from CC(=O)Nc1ccc(-c2csc(NC(=O)C3CCN(S(=O)(=O)c4cccs4)CC3)n2)cc1 to NC(=O)c1cc(S(=O)(=O)N2CCCC2)ccc1OCCOc1ccccc1, the “hERG current change (%, negative = inhibition) at 10uM” value rises from -2.9% to 2.15%.

First: COc1cc(-c2nc3sc(C)c(C)c3c(=O)o2)cc(OC)c1OC
Second: CCOC(=O)C1=C(C)OC(N)=C(C#N)C1c1cc2ccccc2nc1N1CCCCC1 (centres unmarked)
The “hERG current change (%, negative = inhibition) at 10uM” value of the first is higher: 19% for the first, 6.3% for the second.

Compared with CC(C)N1C(=S)SC2CS(=O)(=O)C=C21 (centres unmarked), CC(C)C(=O)c1cn(CC(=O)O)c2ccccc12 is higher in “hERG current change (%, negative = inhibition) at 10uM” value: -5.07% for the first, 8.27% for the second.

Compared with N#Cc1ccc(Cn2cc(C=O)c3ccccc32)cc1, Cc1ccc(Cn2cc(C=O)c3ccccc32)cc1 is higher in “hERG current change (%, negative = inhibition) at 10uM” value: -80.8% for the first, 1.48% for the second.

Going from N#Cc1ccc(Cn2cc(C(=O)c3ccco3)c3ccccc32)cc1 to O=C(c1ccco1)c1cn(Cc2ccc(Cl)cc2)c2ccccc12, the “hERG current change (%, negative = inhibition) at 10uM” value rises from -76.7% to 15.9%.

Compared with CCC(=O)c1cn(Cc2ccccc2C#N)c2ccccc12, CC(C)C(=O)c1cn(Cc2ccccc2C#N)c2ccccc12 is higher in “hERG current change (%, negative = inhibition) at 10uM” value: -24.2% for the first, -10.8% for the second.

First: CCC(=O)c1cn(Cc2ccc(C#N)cc2)c2ccccc12
Second: CC(=O)c1cn(Cc2ccc(C#N)cc2)c2ccccc12
The “hERG current change (%, negative = inhibition) at 10uM” value of the first is lower: -71.8% for the first, -19.9% for the second.

Going from CC(C)C(=O)c1cn(Cc2ccc(C#N)cc2)c2ccccc12 to O=Cc1cn(Cc2ccc(Br)cc2)c2ccccc12, the “hERG current change (%, negative = inhibition) at 10uM” value rises from -75.6% to 15%.

Going from O=C(c1ccco1)c1cn(Cc2ccccc2)c2ccccc12 to CCOC(=O)c1ccc(COC(=O)CCc2nc(-c3ccccc3)c(-c3ccccc3)o2)cc1, the “hERG current change (%, negative = inhibition) at 10uM” value rises from -6.75% to 1.13%.

Compared with Cc1cc(C)n(-c2ncc(-c3ccccc3)nn2)n1, COc1ccc(-c2nn(-c3ccccc3)cc2N)cc1 is higher in “hERG current change (%, negative = inhibition) at 10uM” value: -36.4% for the first, -3.82% for the second.

Going from O=C(NCCCc1ccccc1)C(=O)NCC1OCCN1S(=O)(=O)c1cc(F)ccc1F (centres unmarked) to O=C(Nc1ncc(Cc2ccccc2)s1)C1=NCCN1, the “hERG current change (%, negative = inhibition) at 10uM” value rises from -15% to 6.81%.

First: CN(Cc1ccco1)S(=O)(=O)c1nnc(NC(=O)c2ccccc2Cl)s1
Second: O=C(O)CCNc1nc(C(F)(F)F)nc2ccccc12
The “hERG current change (%, negative = inhibition) at 10uM” value of the first is lower: 15% for the first, 18.2% for the second.
